# Reference: PubChem BioAssay (NCATS)
# Records with an inconclusive call do not appear. Activity calls are given as the source filed them. Calls come from the whole dose curve; as a rule, active = well fitted cell-killing curve with a large enough effect; inconclusive = small, poorly fitted or top-dose-only effect; inactive = flat fitted curve, though single readings scatter.
# Assay: qHTS of pediatric cancer cell lines to identify multiple opportunities for drug repurposing: Primary screen for RD cells (AID 1347104); note: nearly all actives have a fitted effect of over 55% in size
# Conditions: RD rhabdomyosarcoma viability, CellTiter-Glo luminescence, 48 h; series mostly up to 46 µM
# Procedure, shortened: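 Cells plated at 500-1,000/well in growth medium, compounds added after 5 h. MIPE tested at 11 points (from 0.78 nM), NPC at 8 points (from 0.59 nM). CellTiter-Glo luminescence after 48 h; concentration-response curves from primary screen.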
# Potency is the fitted concentration of half-maximal effect.
row,Structure (SMILES),Potency
1,Cc1ccc(NC(=O)c2ccc(CN3CCN(C)CC3)cc2)cc1Nc1nc(-c2cccnc2)cs1,18.7 µM (active)
2,CC(C)CN(C[C@@H](O)[C@H](Cc1ccccc1)NC(=O)O[C@H]1CO[C@H]2OCC[C@H]21)S(=O)(=O)c1ccc(N)cc1,14.8 µM (active)
3,CCN(CC)CCCCNc1nc2cc(Cl)c(Cl)cc2nc1-c1ccc(-c2cccs2)s1,18.7 µM (active)
4,CCOC(=O)[C@H](CCc1ccccc1)N[C@@H](C)C(=O)N1CCCC1C(=O)O (some centres not stated),inactive
5,O=c1[nH]nc(OCCCc2ccc(Cl)cc2)c(NCc2cccnc2)c1Br,14.8 µM (active)
6,CC(C)C[C@@H](N)[C@H](O)C(=O)N[C@H](C(=O)N[C@H](C(=O)N[C@@H](CC(=O)O)C(=O)O)C(C)C)C(C)C,inactive
7,CN1CCC[C@H]1CCO[C@](C)(c1ccccc1)c1ccc(Cl)cc1,37.2 µM (active)
8,CCN(CCO)CCCOc1ccc2c(Nc3cc(CC(=O)Nc4cccc(F)c4)[nH]n3)ncnc2c1,inactive
9,O=S(=O)(NCCNCC=Cc1ccc(Br)cc1)c1cccc2cnccc12,18.7 µM (active)
10,CN1CC(=O)N2C(Cc3c([nH]c4ccccc34)[C@H]2c2ccc3c(c2)OCO3)C1=O (some centres not stated),inactive
11,Cc1cccc(Nc2nc(N[C@@H]3CCCC[C@H]3N)ncc2C(N)=O)c1,16.6 µM (active)
12,COc1ccc(-c2ccc3ncc4c(c3c2)n(-c2ccc(N3CCNCC3)c(C(F)(F)F)c2)c(=O)n4C)cn1,0.743 µM (active)
13,O=c1cc(-c2ccc(O)c(O)c2)oc2cc(O)cc(O)c12,inactive
14,Cn1c(=O)c(Oc2ccc(F)cc2F)cc2cnc(NC3CCOCC3)nc21,inactive
15,CN[C@@H]1CN(c2ccc3c(=O)c(C(=O)O)cn(-c4nccs4)c3n2)C[C@@H]1OC,14.4 µM (active)
16,COc1cc2nc(-c3cc(F)ccc3O)nc(N[C@@H]3CNC[C@@H]3C(C)(C)O)c2cc1OC,33.2 µM (active)
17,C[C@@H]1[C@H](C)CC[C@]2(C(=O)O)CC[C@]3(C)C(=CC[C@@H]4[C@@]5(C)CC[C@H](O)C(C)(C)[C@H]5CC[C@]43C)[C@@H]12,inactive
18,CC[C@H]1OC(=O)[C@H](C)[C@@H](O[C@H]2C[C@@](C)(OC)[C@@H](O)[C@H](C)O2)[C@H](C)[C@@H](O[C@@H]2O[C@H](C)C[C@H](N(C)C)[C@H]2O)[C@](C)(O)C[C@H](C)C(=NOCOCCOC)[C@H](C)[C@@H](O)[C@]1(C)O,inactive
19,O=C(NCCCCN1CCOCC1)c1cc2ccccc2o1,inactive
20,Cc1ccc(S(=O)(=O)Nc2nc3ccccc3nc2Nc2ccc3nsnc3c2)cc1,0.0512 µM (active)
21,CC(C)(CO)[C@@H](O)C(=O)NCCC(=O)O,inactive
22,CC(C)CNc1ccnc(NCc2csc(-c3ccccc3)n2)n1,29.6 µM (active)
23,FC(F)(F)c1ccc(C=Cc2nc(COc3ccc(CCCCn4ccnn4)cc3)co2)cc1,0.0118 µM (active)
24,CC1(C)OC2CC3C4CC(F)C5=CC(=O)C=CC5(C)C4C(O)CC3(C)[C@]2(C(=O)CO)O1 (some centres not stated),inactive
25,CC(C)N(CCCNC(=O)Nc1ccc(C(C)(C)C)cc1)C[C@H]1O[C@@H](n2cc(Br)c3c(N)ncnc32)[C@H](O)[C@H]1O,29.6 µM (active)
26,CCCCCOC(=O)Nc1nc(=O)n([C@@H]2O[C@H](C)[C@@H](O)C2O)cc1F (some centres not stated),inactive
27,N#CC(=C1Nc2ccccc2S1)c1ccnc(OCc2ccc(CN3CCOCC3)cc2)n1,0.662 µM (active)
